Screening results: PubChem BioAssay, several laboratories
MITF act: increases MITF-driven TRPM1 promoter luciferase signal. hit rate 0.75% among 300,000. SK-MEL-5 TRPM1-promoter luciferase, 24 h; % of positive control, neutral wells = 0. activation, % at 12.5 µM;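 active = mean activation of at least 80% with every replicate also reaching 80%; inconclusive = mean reaches 80% but some replicate falls short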
PHOSPHO1 inh: PHOSPHO1 (human) inhibition | recombinant PHOSPHO1, absorbance phosphatase assay | inhibition, % at 13.3 µM | hit rate 1.1% among 290,000 | AID 1565; in the data active = inhibition above about 60%
Target sequence (Q8TCT1 whole entry, looked up): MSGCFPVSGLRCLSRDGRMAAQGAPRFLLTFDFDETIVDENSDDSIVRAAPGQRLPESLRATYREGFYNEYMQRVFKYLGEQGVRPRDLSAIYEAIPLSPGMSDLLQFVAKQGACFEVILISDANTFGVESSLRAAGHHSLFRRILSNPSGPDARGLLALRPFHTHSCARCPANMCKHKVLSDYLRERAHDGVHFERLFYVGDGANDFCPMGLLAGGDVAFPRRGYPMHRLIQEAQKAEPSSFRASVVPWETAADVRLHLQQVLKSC
esBAF inh: SWI/SNF esBAF complex inhibition | mouse ES cells, Bmi1-luciferase knock-in reporter, 24 h; 100% = twice the neutral-well signal | reporter increase, % at 12.5 µM | hit rate 2% among 350,000 | AID 602393; in the data active = activation above about 40%; inconclusive = no clear call, values can overlap the other calls;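 note: a rise in the Bmi1 reporter signal indicates esBAF inhibition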
Wnt act: activators of Wnt/beta-catenin signaling; Wnt/beta-catenin reporter cell assay, activator, plate reader; activation, % at 9.35 µM; hit rate 1.2% among 300,000; AID 743398; in the data active = activation above about 30%, passing the limit was not always enough; inconclusive = no clear call, values can overlap the other calls
APOBEC3A inh: human APOBEC3A DNA deaminase inhibition. P31941. recombinant A3A, FAM/TAMRA ssDNA deamination fluorescence. inhibition, % at 20 µM. hit rate 0.41% among 330,000;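 active = at least 40% inhibition at 20 µM here, with at most 30% in a related deaminase screen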
Target sequence (P31941 whole entry, looked up): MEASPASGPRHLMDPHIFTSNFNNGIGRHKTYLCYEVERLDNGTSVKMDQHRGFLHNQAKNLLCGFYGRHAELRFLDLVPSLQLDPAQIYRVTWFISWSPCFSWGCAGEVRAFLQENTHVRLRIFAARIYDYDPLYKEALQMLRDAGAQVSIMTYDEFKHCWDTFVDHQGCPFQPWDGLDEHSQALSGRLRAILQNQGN
A3G deaminase: inhibitors of human APOBEC3G DNA deaminase; Q9HC16; recombinant A3G, ssDNA deamination FAM/TAMRA fluorescence; inhibition, % at 20 µM; hit rate 0.28% among 330,000; AID 493012;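 active = inhibition of at least 40% at 20 µM, with no more than 30% in the related APOBEC3A deaminase screen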
A3A conf: APOBEC3A (human) deaminase inhibition, confirmed; shares compounds with APOBEC3A inh; recombinant A3A, ssDNA deaminase UDG fluorescence assay; inhibition, % at 20 µM; hit rate 63% among 1,400;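 active = inhibition reaching a set limit, 80% of the first screen's cutoff, at 20 µM in any replicate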
UDG A3A counter: inhibits UDG, flagging false APOBEC3A inhibitors. shares compounds with APOBEC3A inh. UDG counterscreen, FAM/TAMRA uracil oligo fluorescence. inhibition, % at 20 µM. 1,000 tested, under 10 active; call rule not given here
Large screens that a line does not name were inactive (follow-up assays come after a bar, where shown). The list is not random: actives were taken first. Their share in the collection is about 3.6%.

C=CCn1c2[n+](c3ccccc3c1=O)CCCCC2	APOBEC3A inh 67 (no result: esBAF inh) | A3A conf 52 | UDG A3A counter inactive
C[C@H](CO)N1C[C@H](C)[C@H](CN(C)C)OCCCC[C@H](C)Oc2ccc(NC(=O)Nc3ccc4c(c3)OCO4)cc2C1=O	none (no result: MITF act, PHOSPHO1 inh, Wnt act, APOBEC3A inh, A3G deaminase)
Cc1ccc(N2CC(C(=O)Nc3cccc(C(=O)NC4CC4)c3)CC2=O)cc1 (stereo not drawn)	APOBEC3A inh 41 (no result: PHOSPHO1 inh) | A3A conf inactive
CC(c1ccccc1)C1OCC(C[N+]2(C)CCCCC2)O1 (stereo not drawn)	APOBEC3A inh 68 (no result: esBAF inh) | A3A conf 66 | UDG A3A counter inactive
COc1cc2c(cc1OC)C[N+](C)(C)CC2	APOBEC3A inh 45 | A3A conf 75 | UDG A3A counter inactive
CCC(=O)Oc1ccc(C(=O)Nc2cccc(C(=O)c3ccccc3)c2)cc1	APOBEC3A inh 45 | A3A conf inactive | UDG A3A counter inactive
Cc1ccc2cc(C#N)c(SCC(=O)NCc3ccco3)nc2c1	none (no result: Wnt act)
CCCNc1c(F)c(F)c2c(C)c3ccccc3nc2c1F	APOBEC3A inh 42 (no result: esBAF inh, Wnt act) | A3A conf inactive | UDG A3A counter inactive
CN(C)CCN(Cc1ccccc1)C(=O)[C@H](Cc1ccccc1)N1C(=O)c2ccccc2C1=O	APOBEC3A inh 42 | A3A conf inactive
CN(C)Cc1cn(CC[C@H]2CC[C@H](NS(=O)(=O)c3ccccc3)[C@H](CO)O2)nn1	none (no result: MITF act, PHOSPHO1 inh, Wnt act, APOBEC3A inh, A3G deaminase)
CC1C[N+](=C2C=C(N3CCOCC3)CC(C)(C)C2)CC(C)O1 (stereo not drawn)	APOBEC3A inh 57 (no result: esBAF inh) | A3A conf 65 | UDG A3A counter inactive
COc1cc(OC)cc(-c2nc(-c3ccccc3OC)no2)c1	none
C=CCC1(CC=C)CCCN1C(=O)c1cc(COc2cncc(Cl)c2)on1	PHOSPHO1 inh 66, APOBEC3A inh 53 | A3A conf inactive | UDG A3A counter inactive
CC1(C)CC(N2CCCCC2)=CC(=[N+]2CCCCC2)C1	APOBEC3A inh 60 | A3A conf 69 | UDG A3A counter inactive
CCN1C(=O)[C@@H]2Cc3c([nH]c4ccccc34)C(c3cc(OC)c(OC)c(OC)c3)N2C1=S (stereo partly drawn)	APOBEC3A inh 59 (no result: PHOSPHO1 inh) | A3A conf inactive | UDG A3A counter inactive
CCN1CCN(c2ccc(NC(=O)c3ccc(Cl)c(S(=O)(=O)N4CCCC4)c3)cc2)CC1	APOBEC3A inh 40 (no result: PHOSPHO1 inh) | A3A conf inactive
Cc1ccc(C)c(NC(=O)C2CC(O)CN2C(=O)Oc2ccccc2)c1 (stereo not drawn)	APOBEC3A inh 54 (no result: esBAF inh) | A3A conf 41 | UDG A3A counter inactive
O=C(Nc1ccccc1Cl)c1cc(C2CCCN(C(=O)OCCF)C2)on1 (stereo not drawn)	esBAF inh inconclusive (no result: MITF act, PHOSPHO1 inh, APOBEC3A inh, A3G deaminase)
CN(C)c1ccc2c(c1)[C@@H]1C[C@@H](CC(=O)N3CCc4ccccc4C3)O[C@@H](CO)[C@@H]1O2	none (no result: MITF act, PHOSPHO1 inh, Wnt act, APOBEC3A inh, A3G deaminase)
COc1ccc(C(=O)N/N=C(/C)c2cccc(NC(=O)c3ccncc3)c2)cc1OC	none
COc1ccc(N=C2NC(=O)/C(=C\c3ccco3)S2)cc1	APOBEC3A inh 64 | A3A conf 36 | UDG A3A counter inactive
CCN1CCN(C(=O)c2ccc(Cl)c(S(=O)(=O)N3CCOCC3)c2)CC1	APOBEC3A inh 41 | A3A conf 14 | UDG A3A counter inactive
CCCCCCCC[n+]1cccc2c3ccccc3ccc21	APOBEC3A inh 57 (no result: esBAF inh) | A3A conf 75 | UDG A3A counter inactive
CCOC(=O)c1sc(NC(=O)c2cc(-c3ccc(C)cc3)nc3ccccc23)c(C#N)c1C	none (no result: Wnt act)
C[C@@H]1CN([C@@H](C)CO)S(=O)(=O)c2ccc(C#CC3CC3)cc2O[C@H]1CN(C)S(C)(=O)=O	none (no result: MITF act, PHOSPHO1 inh, Wnt act, APOBEC3A inh, A3G deaminase)
COCC(=O)N1C[C@H](C)[C@H](OC)CN(C)C(=O)c2cc(NC(=O)c3ccccc3)ccc2OC[C@H]1C	none (no result: MITF act, PHOSPHO1 inh, Wnt act, APOBEC3A inh, A3G deaminase)
COc1ccc(S(=O)(=O)Nc2ccc3c(c2)C(=O)N([C@@H](C)CO)C[C@@H](C)[C@H](CN(C)CC2CCCCC2)OCCCC[C@@H](C)O3)cc1	none (no result: MITF act, PHOSPHO1 inh, Wnt act, APOBEC3A inh, A3G deaminase)
CCOC(=O)c1cc(-c2ccccc2)sc1NC(=O)c1ccc(OC)cc1	none (no result: MITF act, esBAF inh, Wnt act)
O=C1CN(C(=O)CSc2nncs2)c2ccccc2N1	APOBEC3A inh 44 | A3A conf inactive | UDG A3A counter inactive
